# Assay outcomes as filed in PubChem.
# Rows were chosen to be rich in hits. Some 2.3% of all compounds tested hit in one or more screens of this group.
# Gli-Sufu antag: antagonists of Gli-Sufu signaling. Sufu-KO-LIGHT fibroblasts, Gli luciferase reporter luminescence. inhibition, % at 5 µM. 340,000 compounds, 0.74% hits. AID 588413;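 active means inhibition above about 55%, limit read from the data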
# Shn3 inh set2: Schnurri-3 reporter inhibition in Clone20 osteoblasts; inhibition, % at 12.5 µM; 360,000 compounds, 0.52% hits; AID 588674; Clone20 osteoblast Shn3 3'UTR firefly luciferase, 24 h;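 active means mean inhibition of at least 75% with every replicate also reaching 75%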
# TAG inh: reduces triacylglycerol accumulation in H9c2 cells; Nile Red lipid (TAG) fluorescence; cells loaded with 200 µM oleic acid; 230,000 compounds, 0.66% hits; inhibition, % at 12.5 µM;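 active means pattern-corrected inhibition of lipid staining of at least 50% with the nuclear-stain viability signal not falling by more than 50%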
# 697 NFkB inh: inhibitors of the PMA/ionomycin-induced NF-kB reporter in 697 B cells; 697 B-cell NF-kB luciferase reporter, 16 h; 330,000 compounds, 0.33% hits; inhibition, % at 4 µM; in the data active means inhibition above about 35%
# aSyn UTR inh: MLPCN primary screen, SNCA 5' untranslated region | alpha-synuclein 5'UTR reporter, inhibitor activity | inhibition, % (tested at 7.5 µM) | 300,000 compounds, 0.82% hits; in the data active means inhibition above about 60%;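 further: H4 neuroglioblastoma cells stably carrying SNCA 5'UTR luciferase fusion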
# Jurkat NFkB inh: inhibitors of the PMA/ionomycin-induced NF-kB reporter in Jurkat cells. PMA/ionomycin-induced NF-kB luciferase reporter, luminescence. inhibition, % at 4 µM. 330,000 compounds, 0.53% hits. AID 435003; in the data active means inhibition above about 50%
# Jurkat NFkB conf: lowers PMA/ionomycin-induced NF-kB signal in Jurkat cells. shares compounds with Jurkat NFkB inh. Jurkat NF-kB luciferase, 16 h. inhibition, % at 4 µM. 2,700 compounds, 27% hits. AID 435020;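 active means inhibition reaching about 45% at 4 µM in either replicate, limit read from the data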
# A number is an active result; - = inactive; . = no result given.
SMILES,Gli-Sufu antag,Shn3 inh set2,TAG inh,697 NFkB inh,aSyn UTR inh,Jurkat NFkB inh,Jurkat NFkB conf
Cc1cc2oc(C(=O)N3CCN(Cc4ccccc4)CC3)c(C)c2cc1C,-,-,-,-,-,-,.
CCOc1ccc(NS(=O)(=O)c2cc(NC(=O)c3ccc(C)cc3)ccc2Cl)cc1,-,-,-,-,-,53,-
COC(=O)Nc1ccc(S(=O)(=O)N2c3ccccc3CCC2C)cc1 (stereo not drawn),-,-,.,-,-,53.3,-
CSc1ccc(/C=N/NC(=O)c2ccc(C)c(C)c2)cc1,-,-,.,-,-,-,.
CCOC(=O)N/N=C/c1c(C)nn(-c2cccc(C(F)(F)F)c2)c1Cl,-,-,.,-,-,51,-
Cc1cc(Cl)ccc1OCCCC(=O)NCCc1nnc2ccccn12,-,-,.,-,-,-,.
O=C(NCc1cccs1)C1CCN(c2ccc(S(=O)(=O)N3CCOCC3)cc2Cl)CC1,-,-,.,-,-,76,54
COc1cccc(Oc2cnc(N)nc2-c2ccc(OC)cc2O)c1,-,-,-,-,-,50,-
COc1ccc2nc(C)cc(N3CCN(S(=O)(=O)c4ccccc4F)CC3)c2c1,-,-,-,-,.,-,.
O=C(COC(=O)C1CC1)Nc1ccc(N=Nc2ccccc2)cc1,-,-,.,-,-,-,-
O=S1(=O)C=C(Sc2nnc(-c3ccccc3)o2)c2ccccc21,-,98,.,-,-,90,65
COc1cc(C2C3=C(Nc4ncnn42)c2ccccc2CC3)cc(OC)c1OC (stereo not drawn),-,-,.,-,83,75,61
CCOCC(=O)Nc1cc([N+](=O)[O-])ccc1OC,-,-,.,-,-,-,.
Cc1csc(=O)n1CCC(=O)OCC(=O)c1c(N)n(CC(C)C)c(=O)n(C)c1=O,-,-,-,-,-,-,.
COc1ccc(/C=C2\CCOC2=O)cc1,-,-,-,-,-,-,.
COc1ccc(N2CCc3c(C)nc4c(OC)cccc4c32)cc1,-,-,-,-,89,64,-
Cc1cc(C)cc(C(=O)OCC(=O)NCc2cccs2)c1,-,-,.,-,-,-,.
Cc1ccc2oc(/N=C(\N)NC(=O)C(C)(C)C)nc2c1,75,.,-,-,96,60,87
O=[N+]([O-])c1ccccc1OCc1nc(-c2cccs2)no1,-,-,-,-,-,-,-
CCc1ccc(C2=NN(S(C)(=O)=O)C(c3cccs3)C2)cc1 (stereo not drawn),-,-,-,-,-,-,-
Cc1noc(C)c1C(=O)N1CCC1(C)C(=O)NS(=O)(=O)c1cccs1 (stereo not drawn),.,-,-,.,.,.,.
Cn1cc(/C=N/n2cnc3scc(-c4ccccc4)c3c2=O)c2ccccc21,-,-,-,-,66,63,-
Cc1ccc(S(=O)(=O)NCC(=O)NCc2ccncc2)cc1,-,-,-,-,-,-,.
Cc1nc2ccc(NC(=O)c3ccc(Cl)nc3)cc2s1,-,-,-,-,-,-,.
Cc1[nH]c(=O)[nH]c(=O)c1S(=O)(=O)Nc1ccc(Cl)c([N+](=O)[O-])c1,-,-,.,-,-,-,.
SMILES,Gli-Sufu antag,Shn3 inh set2,TAG inh,697 NFkB inh,aSyn UTR inh,Jurkat NFkB inh,Jurkat NFkB conf
COc1cc([N+](=O)[O-])cc(/C=N/NC(=O)c2ccc(C)nc2)c1O,-,-,-,-,-,-,.
CCCCOc1ccc(C(=O)N/N=C/c2ccc(OCCN3CCCCC3)c(OC)c2)cc1,-,-,.,-,-,-,.
Cc1cc(-c2ccccc2)c(C#N)c(=S)[nH]1,-,-,.,.,-,.,.
COC(=O)Nc1ccc(S(=O)(=O)N2CCCCC2C(=O)O)cc1 (stereo not drawn),-,-,-,-,-,-,.
COc1ccc(N(CC(=O)Nc2cc(Cl)ccc2OC)S(=O)(=O)c2c(C)noc2C)cc1,-,-,.,-,71,69,-
c1ccc(CNc2ncnc3sccc23)cc1,-,-,.,-,-,-,.
COc1ccc(OC)c2c1C(=O)C(Cl)=C(Cl)C2=O,-,.,-,-,-,60,68
CC(=O)NC1=NN(C(C)=O)C(C)(c2ccco2)S1 (stereo not drawn),-,-,-,-,-,-,.
Cc1ccc(O)c(NC(=O)CSc2ccc(Cl)cc2)c1,-,-,-,-,-,69,-
COc1ccc(OCc2cc(C(=O)NC3Cc4ccccc4C3)no2)c(Cl)c1,-,-,-,-,-,55,-
CC(OC(=O)CCCSc1nc2ccccc2s1)C(=O)NC(N)=O (stereo not drawn),-,-,-,-,-,-,.
COc1ccc(-n2nc(C(=O)NCC(=O)N3CCN(c4ccccn4)CC3)c3ccccc3c2=O)cc1OC,-,-,-,-,-,-,.
CCOC(=O)N1CCN(c2ncnc3c2cnn3-c2ccc(OC)cc2)CC1,-,-,-,.,-,.,.
O=C(OC(c1ccccc1)c1nccc2ccccc12)c1cccc([N+](=O)[O-])c1 (stereo not drawn),-,-,.,-,-,-,.
COc1ccc(-c2noc(N3CCC(C(=O)Nc4ccc(OC)cc4OC)CC3)n2)cc1,-,-,-,-,-,-,.
O=C1c2cccc3cc([N+](=O)[O-])cc(c23)C(=O)N1CCN1CCCC1,75,94,.,-,98,86,57
Cc1nc(C(=O)O)nn1-c1cc(Cl)ccc1Cl,-,-,.,-,-,-,.
C=CC(=O)Nc1cccc(Nc2nc(N[C@H]3CC[C@H](N(C)C)CC3)nc3c2ncn3C(C)C)c1,76,-,-,.,.,.,.
O=C(N/N=C/c1ccc(N2CCOCC2)c([N+](=O)[O-])c1)c1ccc(F)cc1,-,-,-,-,-,-,.
CSc1ccc(/C=N/NC(=O)c2sccc2C)cc1,-,-,.,-,-,-,-
O=C(NCc1ccccc1)C(=O)NCC1OCCCN1S(=O)(=O)c1cccs1 (stereo not drawn),-,-,.,-,-,-,.
CNc1ccccc1C(C)(C)c1cc(-c2cccc([N+](=O)[O-])c2)no1,-,-,-,-,-,-,.
COc1ccc(N=C2CCCN2CC(N)=O)cc1,-,-,.,-,-,-,.
CNc1ccc(/C=C(\C#N)c2ccccn2)cc1[N+](=O)[O-],-,-,-,-,-,-,-
COc1cccc(N/C(N)=N/c2nc(CSc3ccccn3)cc(=O)[nH]2)c1,.,.,.,-,-,57.9,56.1
SMILES,Gli-Sufu antag,Shn3 inh set2,TAG inh,697 NFkB inh,aSyn UTR inh,Jurkat NFkB inh,Jurkat NFkB conf
CCOC(=O)[C@@H]1[C@H]2COc3ccc(Br)cc3[C@@H]2N2C(=O)N(c3ccc(Cl)cc3)C(=O)[C@]12C,-,-,-,-,-,-,.
O=C(NNc1c(F)c(F)cc(F)c1F)c1ccco1,-,-,-,-,.,-,.
Cc1cc(=O)n(C)c2ccc(S(=O)(=O)N3CCOCC3)cc12,-,-,.,-,-,-,.
Cc1noc(C)c1COc1cccc(C(=O)Nc2ccc(Br)cc2F)c1,-,-,-,-,.,61,-
CCc1cc(C(=O)NC2CCCc3c2cnn3-c2cccc(C)c2C)n(C)n1 (stereo not drawn),82.5,.,.,-,-,78.8,76.5
COc1cccc(/C=N/n2c(N)c(S(=O)(=O)c3cccs3)c3nc4ccccc4nc32)c1OC,-,-,.,-,-,-,.
CC(=O)N1CCCc2cc(S(=O)(=O)N3CCN(C4CCCCC4)CC3)ccc21,-,-,-,-,-,-,.
CN(C)S(=O)(=O)c1cccc(NC(=O)CNc2cccc(S(=O)(=O)N3CCCCC3)c2)c1,.,-,-,.,.,.,.
